# Results reported in PubChem BioAssay (NCATS).
# Records with an inconclusive call do not appear. Active and inactive are the calls of the source. Unless noted, calls come from the whole dose curve.
# How the values were obtained:
# [1] = Primary qHTS to identify inhibitors of SARS-CoV-2 cell entry (AID 1645846); conditions: activity change, negative = inhibition: at 57.1 µM (top of the series) unless noted; note: nearly all actives have a fitted effect of over 45% in size; note: potency is the fitted concentration of half-maximal effect
# Outline: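 Data are normalized to wells receiving SARS-CoV-2-S pseudoparticles and those given bald particles. Entry signal was luciferase luminescence in stable hACE2 Expi293F cells, 48 hr post-infection, after 1 hr compound pretreatment.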
# [2] = Confirmatory qHTS for VERO E6 Cytotoxicity Assay: Counterscreen for SARS-CoV-2 CPE Assay (AID 1508605); note: nearly all actives have a fitted effect of over 60% in size; note: potency is the fitted concentration of half-maximal effect
# [3] = Confirmatory qHTS for activators (rescue) of SARS-CoV-2 Cytopathic Effect (CPE) (AID 1508606); note: potency is the fitted concentration of half-maximal effect; nearly all actives have a fitted effect of over 70% in size
# [4] = Primary qHTS for inhibitors of SARS-S pseudo-typed particle cell entry (AID 1479145); note: % is set by controls: 0 for no effect and ±100 for the full control effect; nearly all actives have a fitted effect of over 45% in size
# [5] = Primary qHTS for Huh7 cytotoxicity: counterscreen for inhibitors of MERS-S pseudotyped particle cell entry (AID 1479147); conditions: outcome: dose series up to 57.1 µM unless noted
# [6] = Primary qHTS for inhibitors of MERS-S pseudo-typed particle cell entry (AID 1479149); note: nearly all actives have a fitted effect of over 60% in size; for activity change, negative = inhibition: % is set by controls: 0 for no effect and ±100 for the full control effect
# [7] = Primary qHTS for Vero E6 cytotoxicity: counterscreen for inhibitors of SARS-S pseudo-typed particle cell entry (AID 1479150); conditions: outcome: dose series up to 57.1 µM unless noted
# [8] = target: Cytochrome P450 3A4 (Homo sapiens) (UniProt P08684); assay: qHTS Assay for Inhibitors and Substrates of Cytochrome P450 3A4 (AID 884; active = well fitted curve in the direction sought with a large enough effect; an effect the other way counts as inactive or inconclusive; note: nearly all actives have a fitted effect of over 50% in size; note: potency is the fitted concentration of half-maximal effect)
# Outline: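 20 nM human CYP3A4 with 25 uM Luciferin-PPXE (at KM) in 200 mM KPO4, preincubated 10 min with compound; NADPH regeneration started a 60 min RT reaction. Luciferin detected by luminescence, normalized to 57 uM ketoconazole as full inhibition.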
# [9] = target: DNA dC->dU-editing enzyme APOBEC-3G (Homo sapiens) (UniProt Q9HC16); assay: qHTS for inhibitors of Vif-A3G interactions: Validation (AID 588379; active = well fitted curve in the direction sought with a large enough effect; an effect the other way counts as inactive or inconclusive; note: 0% is about no effect)
# Outline: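 HeLa cells stably expressing Vif and A3G-eYFP, 700 cells/well, incubated overnight at 37 deg C, then exposed to compound overnight at 37 deg C. Inhibition of Vif-mediated degradation read as increased yellow fluorescence (Ex 488/Em 500-530) by laser-scanning cytometry.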
# [10] = test system: Zika virus NS2B-NS3 protease; assay: Primary screen GU AMC qHTS for Zika virus inhibitors (AID 1347154; active = well fitted curve in the direction sought with a large enough effect; an effect the other way counts as inactive or inconclusive;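 note: 0% = no-inhibitor control and -100% = no-enzyme control; nearly all actives have a fitted effect of over 70% in size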)
# Outline: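 Unlinked Zika NS2B hydrophilic domain/NS3 protease domain noncovalent complex (25 nM final) in 10 mM Tris-HCl pH 8.0, 0.01% Tween 20, with AMC peptide substrate. Fluorescence (ex 340, em 450 nm) change over 15 min, room temperature; percent inhibition fitted to 4-parameter Hill equation.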
# [11] = Primary qHTS for small molecule stabilizers of the endoplasmic reticulum resident proteome: Secreted ER Calcium Modulated Protein (SERCaMP) assay (AID 1508630; active = well fitted curve in the direction sought with a large enough effect; an effect the other way counts as inactive or inconclusive; note: potency is the fitted concentration of half-maximal effect)
# Outline: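 GLuc-SERCaMP-expressing SH-SY5Y cells, pretreated 16 h with compound, are challenged with thapsigargin to empty ER calcium stores; after 4 h, coelenterazine is added directly to the medium and luminescence is imaged.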
# [12] = target: Phenylethanolamine N-methyltransferase (Homo sapiens) (UniProt P11086); assay: Confirmatory Screen for Target Class Profiling of Small Molecule Inhibitors of Methyltransferases (AID 1745852); conditions: MTase-Glo luminescence, SAH detection, recombinant enzyme; measured here: PNMT max response; stronger effect = lower value
# [13] = qHTS Assay for Lipid Storage Modulators (AID 1519); conditions: Drosophila S3 cells, BODIPY lipid droplet/cell ratio, laser cytometry, cells loaded with oleic acid; for activity change, negative = inhibition: at 57.5 µM (top of the series)
# Outline: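 Cells seeded at 5,000 per well were treated with compounds over a concentration series and loaded with oleic acid (400 uM, as added). Lipid droplet fluorescence (488 nm excitation, 500-530 nm channel) was read by laser-scanning cytometry and normalized to 20 uM Triacsin C.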
# [14] = qHTS to identify inhibitors of the type 1 interferon - major histocompatibility complex class I in skeletal muscle: primary screen against the NCATS Mechanism Interrogation Plate v5.0 (MIPE) Libary (AID 1347411; active = well fitted curve in the direction sought with a large enough effect; an effect the other way counts as inactive or inconclusive; note: nearly all actives have a fitted effect of over 65% in size; note: potency is the fitted concentration of half-maximal effect;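 for activity change, negative = inhibition: plate controls were vehicle for no effect and reference inhibitor for full effect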)
# Outline: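 Immortalized human C25cl48 myoblasts with HiBit knocked into endogenous HLA-B*08:01 were stimulated with 4.0 ng/ml IFN-beta and exposed to compounds (11-point 1:3 titration, top 46 uM final) for 24 hrs at 37 C; HiBiT lytic luminescence measured.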
# [15] = qHTS assay to identify inhibitors of the type 1 interferon - major histocompatibility complex class I in skeletal muscle: Counter screen cell viability and HiBit confirmation (AID 1347412; active = well fitted curve in the direction sought with a large enough effect; an effect the other way counts as inactive or inconclusive; note: nearly all actives have a fitted effect of over 60% in size; note: potency is the fitted concentration of half-maximal effect); conditions: iHSKM muscle cells + IFN-b, HiBiT or CellTiter-Glo, 24 h; Potency: HiBiT; Viability, at 45.9 µM (top of the series)
# Outline: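 Myoblasts (C25cl48, HLA-B HiBiT) seeded in medium without dexamethasone, IFN-b 4 ng/ml added except unstimulated columns; 1 hr later compounds pinned (12-pt 1:3, top 46 uM final). Incubated 24 hrs, lysed 10 min, luminescence measured.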
# HEK293T = assay: qHTS assay to identify novel small-molecules to repurpose for Merkel cell carcinoma treatment (AID 1296009; active = well fitted curve in the direction sought with a large enough effect; an effect the other way counts as inactive or inconclusive; note: nearly all actives have a fitted effect of over 60% in size); conditions: MCC and control cell lines, CellTiter-Glo viability, 72 h; at 44.8 µM (top of the series) unless noted
# Outline: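 Cells exposed to NPC (8-point) and MIPE (11-point) compound dilutions for 72 hr at 37 degree celsius; viability read by CellTiter-Glo luminescence, normalized to no-cell and DMSO in-plate controls.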
# [16] = AP1 Signaling Pathway (AID 357; active = well fitted curve in either direction with a large enough effect, not every such curve was filed as active;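 note: ME-180 reporter cells stimulated with EGF at its EC50 level; % is set by controls: 0 for no effect and ±100 for the full control effect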)
# Outline: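 Modulation of EGF-driven AP-1 transcription was assessed with a beta-lactamase reporter in ME-180 cells. Compound and EC50 EGF were co-incubated 5 hours at 37 °C before 2.5-hour CCF4 loading at room temperature and dual-emission reading.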
# [17] = NFAT Signaling Pathway (AID 444; active = well fitted curve in either direction with a large enough effect, not every such curve was filed as active;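 note: carbachol stimulus at about its EC50 of 1 µM final; % is set by controls: 0 for no effect and ±100 for the full control effect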); conditions: Jurkat NFAT-bla M1, carbachol, beta-lactamase ratio, 5 h
# Outline: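 Jurkat cells carrying an NFAT-driven β-lactamase reporter and co-transfected muscarinic M1 receptor were treated with compound plus carbachol (1 uM final, an EC50 level) for 5 h at 37 °C. CCF4 loading followed for 1 h at RT; 460/530 nm ratio gave %activity.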
# [18] = Stat Signaling Pathway (AID 446; active = well fitted curve in either direction with a large enough effect, not every such curve was filed as active;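 note: ME-180 cervical cancer cells given 40 pM IL-6 alongside compound; SIE-controlled beta-lactamase reporter measured as 460/530 nm FRET emission ratio; % is set by controls: 0 for no effect and ±100 for the full control effect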)
# Outline: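 ME-180 cells carrying a SIE-driven beta-lactamase reporter are stimulated with 40 pM IL-6 for 5 h at 37C in the presence of compound. The 460/530 nm FRET substrate ratio is read after 2.5 h at RT. Data are normalised to 300 pM IL-6 and to 125 nM JAK inhibitor controls.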
# [19] = target: Glucocorticoid receptor (Homo sapiens) (UniProt P04150); assay: GR-GFP Redistribution (AID 450;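 active = compounds whose dose series gives a full or clear partial fitted curve of increased nuclear translocation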; note: potency is the fitted concentration of half-maximal effect); conditions: U2OS GR-GFP nuclear translocation, laser cytometry, 2 h
# [20] = measured here: cell count channel max response
# [21] = measured here: lipid channel max response
# Sequence of Phenylethanolamine N-methyltransferase (Homo sapiens) (P11086 whole entry, looked up): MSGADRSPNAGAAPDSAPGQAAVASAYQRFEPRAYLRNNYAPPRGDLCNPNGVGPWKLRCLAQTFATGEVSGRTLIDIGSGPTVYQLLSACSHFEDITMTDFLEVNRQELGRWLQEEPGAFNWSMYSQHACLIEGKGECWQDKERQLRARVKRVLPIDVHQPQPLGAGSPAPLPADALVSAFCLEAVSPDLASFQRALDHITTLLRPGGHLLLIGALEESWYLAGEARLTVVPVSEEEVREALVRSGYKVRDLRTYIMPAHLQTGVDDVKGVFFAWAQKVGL
# Sequence of Glucocorticoid receptor (Homo sapiens) (P04150 whole entry, looked up): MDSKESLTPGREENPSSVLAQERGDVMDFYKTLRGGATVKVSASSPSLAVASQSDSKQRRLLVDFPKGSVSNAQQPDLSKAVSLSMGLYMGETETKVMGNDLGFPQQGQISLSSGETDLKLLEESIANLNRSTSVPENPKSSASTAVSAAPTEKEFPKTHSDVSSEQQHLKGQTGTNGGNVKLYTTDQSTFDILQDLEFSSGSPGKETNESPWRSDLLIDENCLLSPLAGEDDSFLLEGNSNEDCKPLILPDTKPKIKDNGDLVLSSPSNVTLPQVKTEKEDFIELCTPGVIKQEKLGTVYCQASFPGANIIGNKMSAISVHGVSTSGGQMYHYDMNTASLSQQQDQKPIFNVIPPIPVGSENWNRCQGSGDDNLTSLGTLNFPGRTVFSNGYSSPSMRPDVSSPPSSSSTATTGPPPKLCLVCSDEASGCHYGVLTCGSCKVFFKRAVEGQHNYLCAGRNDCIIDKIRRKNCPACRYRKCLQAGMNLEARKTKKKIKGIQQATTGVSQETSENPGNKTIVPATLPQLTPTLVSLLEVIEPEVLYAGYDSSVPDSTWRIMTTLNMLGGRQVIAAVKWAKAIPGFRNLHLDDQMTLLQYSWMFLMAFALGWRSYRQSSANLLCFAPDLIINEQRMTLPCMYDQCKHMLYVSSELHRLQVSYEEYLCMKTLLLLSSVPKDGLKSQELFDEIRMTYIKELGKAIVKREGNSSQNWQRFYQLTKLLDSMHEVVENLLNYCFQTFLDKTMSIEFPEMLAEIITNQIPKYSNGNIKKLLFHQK
# Sequence of Cytochrome P450 3A4 (Homo sapiens) (P08684 whole entry, looked up): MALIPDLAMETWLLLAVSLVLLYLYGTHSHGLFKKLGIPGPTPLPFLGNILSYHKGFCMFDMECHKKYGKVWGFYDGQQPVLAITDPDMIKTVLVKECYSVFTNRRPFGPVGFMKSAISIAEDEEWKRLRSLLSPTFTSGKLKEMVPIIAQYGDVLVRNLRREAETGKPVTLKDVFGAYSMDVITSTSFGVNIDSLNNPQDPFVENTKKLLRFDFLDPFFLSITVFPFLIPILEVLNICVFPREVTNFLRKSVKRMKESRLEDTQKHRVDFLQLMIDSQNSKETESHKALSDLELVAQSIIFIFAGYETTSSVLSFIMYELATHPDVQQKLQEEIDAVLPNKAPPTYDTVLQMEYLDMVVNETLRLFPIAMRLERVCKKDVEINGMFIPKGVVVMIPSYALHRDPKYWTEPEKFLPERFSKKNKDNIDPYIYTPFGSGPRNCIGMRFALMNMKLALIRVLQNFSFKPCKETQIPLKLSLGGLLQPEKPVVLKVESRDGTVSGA
# Sequence of DNA dC->dU-editing enzyme APOBEC-3G (Homo sapiens) (Q9HC16 whole entry, looked up): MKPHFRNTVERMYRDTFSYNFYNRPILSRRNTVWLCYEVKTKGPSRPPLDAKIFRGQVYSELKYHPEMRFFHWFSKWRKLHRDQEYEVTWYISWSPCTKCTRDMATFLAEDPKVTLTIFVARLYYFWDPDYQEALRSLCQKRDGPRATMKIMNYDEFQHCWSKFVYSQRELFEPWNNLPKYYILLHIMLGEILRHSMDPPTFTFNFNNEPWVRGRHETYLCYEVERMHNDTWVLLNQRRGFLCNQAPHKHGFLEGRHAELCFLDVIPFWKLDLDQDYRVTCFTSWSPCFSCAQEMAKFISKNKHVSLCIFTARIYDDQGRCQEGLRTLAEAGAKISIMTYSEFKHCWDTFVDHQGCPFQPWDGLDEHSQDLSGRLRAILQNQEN
structure (smiles),measurement,setting,value
CC(=O)N1N=C(c2ccc(N)cc2)c2cc3c(cc2C[C@H]1C)OCO3,"activity change, negative = inhibition",[1],-4.19%
Oc1ccc2c3c1O[C@H]1c4[nH]c5c(N=C=S)cccc5c4C[C@@]4(O)[C@@H](C2)N(CC2CC2)CC[C@]314,Potency,[2],inactive
same,Potency,[3],10 µM (active)
CC(=O)O[C@H]1CC[C@H]2[C@@H]3CC[C@H]4CC(=O)C=C(C)[C@]4(C)[C@H]3CC[C@]12C,Potency,[4],inactive
same,outcome,[5],inactive
same,Potency,[6],inactive
same,outcome,[7],inactive
CN1CCc2cc3c(cc2C1C1OC(=O)c2c1ccc1c2OCO1)OCO3 (stereo not given),Potency,[8],1.26 µM (active)
same,Potency,[9],inactive
same,Potency,[10],inactive
same,Potency,[11],inactive
COc1ccc(CN(C(=O)[C@@H](N)Cc2c(C)cc(C(N)=O)cc2C)[C@@H](C)c2ncc(-c3ccccc3)[nH]2)cc1C(=O)O,Potency,[4],inactive
same,outcome,[5],inactive
same,Potency,[6],inactive
same,outcome,[7],inactive
same,"activity change, negative = inhibition",[1],-25.7%
COc1cc(N2CCN(C)CC2)ccc1N,activity,[12],-33.9%
CC1CCCC(=O)CCC/C=C/c2cc(O)cc(O)c2C(=O)O1 (stereo not given),Potency,[8],2 µM (active)
same,"activity change, negative = inhibition",[13],-7.32% (inactive)
same,max response,[13]; [20],9.42%
same,max response,[13]; [21],4.67%
C=C1[C@@H](C)[C@H]2[C@H](Cc3ccccc3)NC(=O)[C@]23[C@H](OC(C)=O)/C=C/[C@](C)(O)C(=O)[C@@H](C)C/C=C/[C@H]3[C@@H]1O,Potency,[10],inactive
CN[C@@H]1C[C@H]2O[C@@](C)([C@@H]1OC)n1c3ccccc3c3c4c(c5c6ccccc6n2c5c31)C(=O)NC4,Potency,[14],829 nM (active)
same,Potency,[15],198 nM (active)
CC(=O)OC[C@]12C[C@H](OC(=O)CC(C)C)C(C)=C[C@H]1O[C@@H]1[C@H](O)[C@@H](O)[C@@]2(C)[C@]12CO2,Potency,[2],113 nM (active)
CN(C)c1cc2c(cc1Sc1nc3c(N)nccc3n1CCNCC(C)(C)C)OCO2,Potency,[3],2.24 µM (active)
same,activity,[12],-0.0762%
C=C(CO)C(=O)O[C@H]1CC(=C)[C@@H]2C[C@H](O)C(=C)[C@@H]2[C@H]2OC(=O)C(=C)[C@@H]21,activity,[12],-8.66%
C=C1C[C@]2(O)[C@@]3(C)CCC(=O)C(C)(C)C3=C(O)C(=O)[C@@]2(C)[C@@H]2C(=O)O[C@@](C)(C(=O)OC)C(=O)[C@@]12C,outcome,HEK293T,inactive [at 17.4 µM]
CCC1C2CC3C4N(C)c5ccccc5C45CC(C2C5O)N3C1O (stereo not given),outcome,HEK293T,inactive
N#Cc1cn([C@@H]2O[C@H](CO)[C@H](O)[C@@H]2O)c2ncnc(N)c12,activity,[12],-99.9%
Cc1sc2c(c1C)C(c1ccc(Cl)cc1)=N[C@@H](CC(N)=O)c1nnc(C)n1-2,"activity change, negative = inhibition",[1],-6.24%
same,Potency,[15],inactive
CCCCN1[C@@H]2CC[C@H]1CC(OC(c1ccc(F)cc1)c1ccc(F)cc1)C2 (stereo not given in full),Potency,[3],5.01 µM (active)
same,activity,[12],3.98%
Cc1sc2c(c1C)C(c1ccc(Cl)cc1)=NC(CC(=O)Nc1ccc(O)cc1)c1nnc(C)n1-2 (stereo not given),"activity change, negative = inhibition",[1],-87.5%
Nc1ncnc2c1ncn2[C@@H]1O[C@@H]2COP(O)(=S)O[C@H]2[C@H]1O (stereo not given in full),outcome,HEK293T,inactive [at 9.27 µM]
C[C@H]1CCC/C=C/C2C[C@H](O)C[C@H]2[C@H](O)/C=C/C(=O)O1 (stereo not given in full),Potency,[10],inactive
same,Potency,[14],147 nM (active)
same,Potency,[11],316 nM (active)
same,Potency,[1],1 µM (active)
same,Potency,[15],140 nM (active)
C[C@H]1O[C@@H](O[C@H]2CC[C@]3(CO)C4CC[C@]5(C)[C@@H](C6=CC(=O)OC6)CC[C@]5(O)[C@@H]4CC[C@H]3C2)[C@H](O)[C@H](O)[C@@H]1O[C@@H]1O[C@H](CO)[C@@H](O)[C@H](O)[C@H]1O (stereo not given in full),activity,[12],-1.28%
C[C@@H]1CN(Cc2ccc(F)cc2)CCN1C(=O)COc1ccc(Cl)cc1NC(N)=O,Potency,[14],inactive
same,Potency,[1],2.51 µM (active)
C=CCN1CCC2(C)c3cc(O)ccc3C[C@H]1[C@H]2C,outcome,[16],inactive
same,"activity change, negative = inhibition",[17]; at 38 µM (top of the series),-29.1% (inactive)
same,outcome,[18],inactive
same,Potency,[19],> 46 µM (inactive)
same,Potency,[8],inactive
same,"activity change, negative = inhibition",[13],-8.46% (inactive)
same,max response,[13]; [20],25.8%
same,max response,[13]; [21],17%
same,Potency,[9],inactive
same,Potency,[10],inactive
C=C(C)[C@@H]1[C@H]2OC(=O)[C@H]1[C@]1(O)C[C@H]3O[C@]34C(=O)O[C@H]2[C@]14C,outcome,HEK293T,inactive
C[C@@]1(CO)[C@H](O)CC[C@@]2(C)[C@H]1CC[C@H]1C[C@@H]3C[C@@]12CC[C@]3(O)CO,outcome,[16],inactive
same,"activity change, negative = inhibition",[17]; at 17.2 µM (top of the series),10.1% (inactive)
same,outcome,[18],inactive
same,Potency,[19],> 20.6 µM (inactive)
same,Potency,[10],inactive
same,Potency,[11],inactive
CN1CCN(c2nc3ccccc3nc2Cl)CC1,outcome,HEK293T,inactive
CC1=CC(=O)[C@@H](O)[C@]2(C)C3[C@@H](O)[C@@H]4OC(=O)[C@@H]([C@H]4C)[C@]3(C)C(=O)C[C@@H]12 (stereo not given in full),Potency,[2],2240 nM (active)
Fc1cc(F)c2c(c1)C1C=CCC1C(c1cccnc1)N2 (stereo not given),activity,[12],-0.468%
COc1ccc2c(c1)c(CCN(C)C)cn2S(=O)(=O)c1ccccc1,Potency,[2],inactive
C#C[C@]1(O)CC[C@H]2[C@@H]3CC[C@H]4Cc5nc6nc7ccccc7n6cc5C[C@]4(C)[C@H]3CC[C@@]21C,activity,[12],-31.4%
CN(C)[C@@H]1C(=O)C(C(N)=O)=C(O)[C@@]2(O)C(=O)C3=C(O)c4c(O)ccc(Cl)c4[C@@](C)(O)C3C[C@@H]12 (stereo not given in full),outcome,[16],inactive
same,"activity change, negative = inhibition",[17]; at 17.2 µM (top of the series),0.867% (inactive)
same,outcome,[18],inactive
same,Potency,[19],> 20.6 µM (inactive)
CN1CCC2=C(C1)c1ccccc1Cc1ccccc12,outcome,[5],inactive
same,Potency,[6],inactive
same,outcome,[7],inactive
COc1cc(C(=O)N2CC[C@@H](O)[C@@H](N)C2)cc2nc(-c3cc4ccccc4n3CC3CC3)n(C)c12,Potency,[14],inactive
